From the supplement of paper PMC8371130 come the findings set out here.

The assay deals with HL-1. The experiment in a line: relative cell viability (CellTiter-Glo) vs DMSO control (% of DMSO control); higher = more viable cells. Put shortly:
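Viability of HL-1 mouse atrial cardiomyocytes was assessed by CellTiter-Glo luminescence and normalised to vehicle-treated control cells. Cells were plated in 384-well plates at 1000 cells per well with compounds at 40, 200, 1000 or 5000 nM in 0.01% DMSO, and one day later were placed at 1% O2 for 48 h, then reoxygenated for 24 h, or kept in normoxia for the same duration.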
Background: Cellular ATP, detected with luciferase, serves as a proxy for viable cell number.

Setting [1] is: oxygen condition: hypoxia 48 h (1% O2) + reoxygenation 24 h, 40 nM.
Where [2] appears, read: oxygen condition: hypoxia 48 h (1% O2) + reoxygenation 24 h, 200 nM.
Setting [3] is: oxygen condition: hypoxia 48 h (1% O2) + reoxygenation 24 h, 1000 nM.
[4] abbreviates: oxygen condition: hypoxia 48 h (1% O2) + reoxygenation 24 h, 5000 nM.
Where [5] appears, read: oxygen condition: normoxia 72 h, 40 nM.
Setting [6] is: oxygen condition: normoxia 72 h, 200 nM.
Setting [7] is: oxygen condition: normoxia 72 h, 1000 nM.
[8] abbreviates: oxygen condition: normoxia 72 h, 5000 nM.

Structures are written as SMILES. Structures can show the parent of a compound that is named as a salt.

For `C#C[C@]1(O)CC[C@H]2[C@@H]3CCc4cc(O)ccc4[C@H]3CC[C@@]21C` [Ethinyl Estradiol], the relative cell viability is, setting by setting: under setting [1], 104; under setting [2], 104; under setting [3], 105; under setting [4], 107; under setting [5], 107; under setting [6], 105. The compound further displayed a relative cell viability under setting [7] of 108 and a relative cell viability under setting [8] of 110.

As to `CNS(=O)(=O)CCc1ccc2[nH]cc(C3CCN(C)CC3)c2c1` [Naratriptan HCl], the relative cell viability under setting [1] came out at 97.1; the relative cell viability under setting [2] turned out to be 103; the relative cell viability under setting [3] worked out at 105; the relative cell viability under setting [4] came out at 108; the relative cell viability under setting [5] was determined as 103; the relative cell viability under setting [6] was 103. Also, the relative cell viability by setting is: under setting [7], 97.6; under setting [8], 111.

In the case of `CCCCN1CCCCC1C(=O)Nc1c(C)cccc1C` (stereo not drawn) [Bupivacaine hydrochloride], the relative cell viability under setting [1] is 107; the relative cell viability under setting [2] amounted to 105; the relative cell viability under setting [3] amounted to 102; the relative cell viability under setting [4] turned out to be 104; the relative cell viability under setting [5] was 105; the relative cell viability under setting [6] stood at 105. This compound also registered a relative cell viability under setting [7] of 106 and a relative cell viability under setting [8] of 102.

Turning to `C=C1CC[C@H](O)C/C1=C/C=C1\CCC[C@]2(C)[C@@H]([C@H](C)CCCC(C)(C)O)CC[C@@H]12` [Calcifediol], the relative cell viability worked out at 112 under setting [1]; 106 under setting [2]; 106 under setting [3]; 109 under setting [4]; 103 under setting [5]; 104 under setting [6]. The relative cell viability is, setting by setting: under setting [7], 114; under setting [8], 117.

On to `OC(CCN1CCCC1)(c1ccccc1)C1CCCCC1` (stereo not drawn) [Procyclidine HCl], for which the relative cell viability reads like this: under setting [1], 93.1; under setting [2], 89.9; under setting [3], 85.4; under setting [4], 29.9; under setting [5], 101; under setting [6], 97.7. The relative cell viability reads like this: under setting [7], 82.5; under setting [8], 30.6.

As to `CCCCN(CCCC)CCCOC(=O)c1ccc(N)cc1` [Butacaine], the relative cell viability is, setting by setting: under setting [1], 103; under setting [2], 101; under setting [3], 106; under setting [4], 106; under setting [5], 103; under setting [6], 92.7. Also, the relative cell viability came to 102 under setting [7] and 104 under setting [8].

With `C[C@@H](O)[C@H]1C(=O)N2C(C(=O)OCOC(=O)C(C)(C)C)=C(SC3CN(C4=NCCS4)C3)[C@H](C)[C@H]12` [Tebipenem pivoxil], the relative cell viability was determined as 98.3 under setting [1]; 102 under setting [2]; 99.2 under setting [3]; 91.2 under setting [4]; 96.9 under setting [5]; 92.7 under setting [6]. For the same compound, the relative cell viability reads like this: under setting [7], 101; under setting [8], 93.4.

Regarding `OC[C@@H](O)[C@@H](O)[C@H](O)[C@@H](O)CO` [Sorbitol], the relative cell viability under setting [1] came to 93; the relative cell viability under setting [2] was 101; the relative cell viability under setting [3] worked out at 98; the relative cell viability under setting [4] came to 101; the relative cell viability under setting [5] was found to be 100; the relative cell viability under setting [6] worked out at 106. Further, the relative cell viability stood at 97.9 under setting [7] and 97.5 under setting [8].

In the case of `O=P(O)(O)C(O)(Cc1cccnc1)P(=O)(O)O` [Risedronic acid], the relative cell viability by setting is: under setting [1], 94; under setting [2], 101; under setting [3], 96.4; under setting [4], 71.4; under setting [5], 99; under setting [6], 108. The relative cell viability was 105 under setting [7] and 107 under setting [8].

As for `Cc1cc2c(cc1S(N)(=O)=O)S(=O)(=O)CCC2` [Meticrane], the relative cell viability under setting [1] turned out to be 101; the relative cell viability under setting [2] is 101; the relative cell viability under setting [3] is 105; the relative cell viability under setting [4] is 103; the relative cell viability under setting [5] amounted to 102; the relative cell viability under setting [6] is 104. Also, the relative cell viability is, setting by setting: under setting [7], 102; under setting [8], 112.

For the compound `C=C[C@H]1CN2CC[C@H]1C[C@H]2[C@H](O)c1ccnc2ccc(OC)cc12` [Quinine hydrochloride dihydrate], the relative cell viability runs as follows: under setting [1], 103; under setting [2], 104; under setting [3], 102; under setting [4], 104; under setting [5], 102; under setting [6], 101. Further, the relative cell viability turned out to be 103 under setting [7] and 111 under setting [8].

As for `CS(=O)(=O)OCCCCOS(C)(=O)=O` [Busulfan], the relative cell viability worked out at 108 under setting [1]; 102 under setting [2]; 103 under setting [3]; 107 under setting [4]; 104 under setting [5]; 103 under setting [6]. The relative cell viability by setting is: under setting [7], 97.4; under setting [8], 120.

As for `Cn1c(=O)c2c(ncn2CC2OCCO2)n(C)c1=O` [Doxofylline], the relative cell viability turned out to be 101 under setting [1]; 111 under setting [2]; 122 under setting [3]; 113 under setting [4]; 108 under setting [5]; 111 under setting [6]. The relative cell viability reads like this: under setting [7], 113; under setting [8], 122.

For `COC(=O)CCc1ccc(OCC(O)CNC(C)C)cc1` (stereo not drawn) [Esmolol HCl], the relative cell viability runs as follows: under setting [1], 103; under setting [2], 104; under setting [3], 105; under setting [4], 80.4; under setting [5], 104; under setting [6], 104. Further, the relative cell viability amounted to 108 under setting [7] and 112 under setting [8].

As for `CN1CC(=O)N2[C@H](c3ccc4c(c3)OCO4)c3[nH]c4ccccc4c3C[C@@H]2C1=O` [Tadalafil], the relative cell viability is, setting by setting: under setting [1], 106; under setting [2], 105; under setting [3], 116; under setting [4], 112; under setting [5], 106; under setting [6], 112. In addition, the relative cell viability by setting is: under setting [7], 110; under setting [8], 121.

`CC(=O)NS(=O)(=O)c1ccc(N)cc1` [sulfacetamide sodium]: the relative cell viability reads like this: under setting [1], 97.5; under setting [2], 98.4; under setting [3], 106; under setting [4], 104; under setting [5], 102; under setting [6], 107. Moreover, the relative cell viability was found to be 107 under setting [7] and 108 under setting [8].
